Assay outcomes as filed in PubChem BioAssay.
TIM10 inh = inhibits growth of TIM10 yeast strain | S. cerevisiae TIM10 strain growth, BacTiter-Glo luminescence, 24 h | inhibition, % at 10 µM | 330,000 tested, 1.4% active;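 active means inhibition of 40% or more at the single tested concentration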;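 further: wild-type TIM10 isogenic control strain grown at permissive 25 °C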
MPTP block = inhibitors of mitochondrial permeability transition pore | isolated mouse mitochondria, Ca2+ swelling absorbance, 30 min | inhibition, % at 10 µM | AID 602449 | 360,000 tested, 1.4% active;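 active means inhibition of 50% or more, scaled per plate between neutral and stimulator controls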
Mdm2 MdmX PPI = inhibitors of human Mdm2/MdmX interaction. O15151+Q00987. SaOS-2 split-luciferase Mdm2/MdmX complementation, luminescence. inhibition, % at 8 µM. 330,000 tested, 3% active. AID 485346;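 active means inhibition of at least 50% at 8 µM in the primary screen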
tim23-1 inh = growth inhibitors of tim23-1 mutant yeast; S. cerevisiae tim23-1 growth, BacTiter-Glo luminescence, 24 h; inhibition, % at 20 µM; 330,000 tested, 1.3% active; AID 463212;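 active means growth inhibition of the mutant yeast at or above 50%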;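 further: temperature-sensitive mutant grown at 25 °C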
tim10-1 inh = inhibits growth of tim10-1 mutant yeast. S. cerevisiae tim10-1 ts strain growth, BacTiter-Glo, 24 h. inhibition, % at 20 µM. 330,000 tested, 2.2% active. AID 463190;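 active means inhibition of at least 40%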;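 further: mutant grown at 25 °C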
MPTP counter = Rhodamine 123 counter-screen of mitochondrial pore hits | shares compounds with MPTP block | isolated mitochondria, membrane potential, Rhodamine 123 fluorescence | inhibition, % at 10 µM | 5,000 tested, 78% active | AID 624504; in the data active means inhibition above about 22%
MPTP abs DR = dose response confirmation of mitochondrial permeability transition pore inhibitors. shares compounds with MPTP block. isolated mitochondria swelling, absorbance. IC50, µM. 780 tested, 58% active. AID 651561; in the data active means IC50 below about 20 µM
MPTP cs DR = active in counter-screen for permeability transition pore inhibitors. shares compounds with MPTP block. isolated mitochondria counterscreen, fluorescence read-out. IC50, µM. 780 tested, 49% active. AID 651564; in the data active means IC50 below about 80 µM
Each line names hits and unclear results; the compound was inactive in the other large screens (follow-up assays come after a bar, where shown). An excerpt weighted towards active compounds, which were near 6.3% of everything screened.

Cc1cccc(Nc2nc(N3CCN(C)CC3)nc(N)c2[N+](=O)[O-])c1	MPTP block 69 | MPTP counter inactive | MPTP abs DR inactive | MPTP cs DR inactive
CC1=C(C(=O)OCc2ccccc2)C(c2ccc(C#N)cc2)NC(=O)N1CCCC(=O)O (configuration not stated)	none
CC(C)(C)NC(=O)C1C(c2ccc(C(F)(F)F)cc2)=Nc2ccccc2N1C(=O)c1cccc(C(F)(F)F)c1 (configuration not stated)	none (no result: TIM10 inh, Mdm2 MdmX PPI, tim23-1 inh, tim10-1 inh)
CC(C)COc1ccc(-c2nnc(-c3ccncc3)o2)cc1	MPTP block 59.2 | MPTP counter 50.9
O=C(Nc1ccc(Cl)c(Cl)c1)c1ccc(Cn2cc(Cl)cn2)cc1	MPTP block 54 (no result: TIM10 inh, Mdm2 MdmX PPI, tim23-1 inh, tim10-1 inh) | MPTP counter 87
C=CCNc1ncnc2c1[nH]c1ccc(Cl)cc12	MPTP block 88.8 | MPTP counter 93.8
Cc1cc(C(=O)Nc2ccc(N3CCCC3)c(Cl)c2)ccc1[N+](=O)[O-]	MPTP block 80.2 | MPTP counter 85.9
O=C(Nc1ccc(Cl)cc1)Nc1nnc(-c2ccncc2)s1	MPTP block 79.2 (no result: TIM10 inh, Mdm2 MdmX PPI, tim23-1 inh, tim10-1 inh) | MPTP counter 23.8
COCCCN1C(=O)C(CC(=O)NC(c2ccccc2)c2ccccc2)CC(C(=O)N2CCCCCC2)=C1C (configuration not stated)	none (no result: TIM10 inh, Mdm2 MdmX PPI, tim23-1 inh, tim10-1 inh)
Cc1nc(Nc2ccc(F)cc2)[nH]c(=O)c1CCC(C)C	MPTP block 94.6 | MPTP counter 76.7
O=C(Nc1ccc(Cl)c(Cl)c1)Nc1nc(-c2ccccc2)cs1	MPTP block 73.5 | MPTP counter 73.3
CC1(C)SC(=S)N(/N=C/c2ccccc2)C1N(O)C(=O)Nc1ccc([N+](=O)[O-])cc1 (configuration not stated)	MPTP block 100.9 | MPTP counter 98.2
CCc1ccc(OCC2c3cc(OC)c(OC)cc3CCN2C(=S)NCCOC)cc1 (configuration not stated)	none
CCc1cc2cc(C)cc(C)c2nc1Cl	none
Cc1ccc(OCC(=O)N2CCN(c3nnc(-c4ccc(C)cc4)c4ccccc34)CC2)cc1	MPTP block 83.8 | MPTP counter 21.6
COc1cccc(-c2cnc(C(O)c3ccc(C)c(F)c3)[nH]2)c1 (configuration not stated)	none (no result: TIM10 inh, Mdm2 MdmX PPI, tim23-1 inh, tim10-1 inh)
Cc1ccc(NC(=O)c2cc(-c3cccc(O)c3)on2)cc1C	MPTP block 105 | MPTP counter 20
O=C1NC[C@H](CCCCN2C[C@H](Cc3ccc(O)cc3)N(CCc3ccc(O)cc3)C(=O)C2=O)N(CCc2ccc(O)cc2)C1=O	none (no result: TIM10 inh, Mdm2 MdmX PPI, tim23-1 inh, tim10-1 inh)
O=C(NCc1ccncc1)[C@@H]1CCCN1C(=O)[C@H]1CCCN1C(=O)c1cccc(Cl)c1	none (no result: TIM10 inh, Mdm2 MdmX PPI, tim23-1 inh, tim10-1 inh)
CCCCCCC#Cc1cncc(C(=O)NNC(=O)Nc2cc(Cl)cc(Cl)c2)c1	MPTP block 55 | MPTP counter 55
Cc1cccc(C(=O)Nc2ccccc2SCC(=O)Nc2ccc(C)c(Cl)c2)c1	MPTP block 89.8 | MPTP counter 82.5
Cc1cccc(N(Cc2ccccc2)C(=O)CCl)c1	none (no result: TIM10 inh, Mdm2 MdmX PPI, tim23-1 inh, tim10-1 inh)
CC1(Cc2cccc(C#N)c2)C(=O)Nc2c(Cl)cccc21 (configuration not stated)	none (no result: TIM10 inh, Mdm2 MdmX PPI, tim23-1 inh, tim10-1 inh)
COc1ccc(NC(=S)Nc2ccc3nsnc3c2)cc1	MPTP block 59.9 | MPTP counter 77.6
CCCCOc1ccc(S(=O)(=O)NC(=O)C2(C)CCN2C(=O)c2cccc(F)c2)cc1 (configuration not stated)	none (no result: TIM10 inh, Mdm2 MdmX PPI, tim23-1 inh, tim10-1 inh)
COc1ccc(-c2cc3ccccc3n2CC(O)CNCCO)cc1 (configuration not stated)	MPTP block 54 | MPTP counter inactive | MPTP abs DR 10 | MPTP cs DR inactive
Brc1cccc(-c2nc3c4ccccc4ccn3c2Cc2ccccc2)c1	none (no result: TIM10 inh, Mdm2 MdmX PPI, tim23-1 inh, tim10-1 inh)
COC(=O)c1cc(=O)nc(NN=C2c3ccccc3-c3ccccc32)s1	MPTP block 57.8 (no result: TIM10 inh, Mdm2 MdmX PPI, tim23-1 inh, tim10-1 inh) | MPTP counter 51.0
COC(=O)C1=C(C)NC(C)=C(C(=O)OC)C1c1ccc(-c2cccc(Cl)c2Cl)o1	MPTP block 82.4 | MPTP counter inactive | MPTP abs DR inactive | MPTP cs DR inactive
O=C(NCc1csc(-c2cccs2)n1)Nc1ccc(C(F)(F)F)cc1	MPTP block 66.1 | MPTP counter 76.6
O=C(COC(=O)c1ccc([N+](=O)[O-])o1)NCc1ccc(F)cc1	none
O=C(Nc1ccc(Cl)cc1)Nc1cc(S(=O)(=O)N2CCOCC2)ccc1N1CCCC1	MPTP block 71 | MPTP counter 73
O=C(Nc1ccc(Cl)cc1)N[C@@H]1c2c(ccc3ccccc23)OC[C@@H]1CO	MPTP block 93.3 | MPTP counter 74.5
CC(Cc1cccs1)NC(=S)Nc1ccc(F)cc1 (configuration not stated)	MPTP block 50 | MPTP counter 73
COCc1c(C(=O)Nc2nnc(C3CC3)s2)oc2ccccc12	none (no result: TIM10 inh, Mdm2 MdmX PPI, tim23-1 inh, tim10-1 inh)
CSc1cccc(NC(=S)N2CCCN(Cc3ccccc3F)C2)c1	MPTP block 69 | MPTP counter 81
O=C(CSc1nnc(CNC(=O)c2ccccc2F)o1)c1ccc(Cl)cc1	MPTP block 69 | MPTP counter inactive | MPTP abs DR inactive | MPTP cs DR 26
Cc1cc(Br)cn2c(Cc3ccsc3)c(-c3ccc(F)cc3)nc12	none (no result: TIM10 inh, Mdm2 MdmX PPI, tim23-1 inh, tim10-1 inh)
CCCc1nc2c3ccccc3ccn2c1CC(C)(C)C	none (no result: TIM10 inh, Mdm2 MdmX PPI, tim23-1 inh, tim10-1 inh)
O=C(Nc1c(F)cc(F)cc1Br)c1cc(-c2ccccc2)on1	none
O=C(CCc1ccccc1)Nc1ccnn1C1CCN(C/C=C/c2ccccc2)CC1	none
COc1ccc(C(=O)/C=C/Nc2ccc(S(=O)(=O)Nc3cccc(C(C)=O)c3)cc2)cc1	MPTP block 97 | MPTP counter 84
CC(C(=O)Nc1cccc(Br)c1)c1ccc([N+](=O)[O-])cc1 (configuration not stated)	MPTP block 58 | MPTP counter 78
O=C(CC1C[C@H](C(=O)N2CCOCC2)[C@@]2(CCC3CCCC3)c3[nH]c4ccccc4c3CCN2C1=O)NCCN1CCOCC1 (some centres not stated)	none
Cc1ccc(C)c(S(=O)(=O)C(C#N)c2nc3ccccc3nc2N2CCOCC2)c1 (configuration not stated)	MPTP block 53 | MPTP counter 73
O=C(N/N=C/c1cc([N+](=O)[O-])cc(Br)c1O)C12CC3CCC(CC(C3)C1)C2	MPTP block 84 | MPTP counter 28
O=C(NCc1csc(-c2cccs2)n1)Nc1ccc(F)cc1F	none
CCCNC(=O)C1(C)CCCN(CC(=O)c2ccccc2OC)C1 (configuration not stated)	none (no result: TIM10 inh, Mdm2 MdmX PPI, tim23-1 inh, tim10-1 inh)
O=c1[nH]nc2c3ccccc3occ1-2	none (no result: TIM10 inh, Mdm2 MdmX PPI, tim23-1 inh, tim10-1 inh)
OC(CNCc1ccc(F)cc1)(c1ccc(F)cc1)c1ccc(F)cc1	none
Cc1ccc(NC(=O)COC(=O)C2(c3ccc(Cl)cc3)CCCC2)cc1	MPTP block 77.7 | MPTP counter 82.3
CCOC(=O)[C@]12CCCC=C1N(Cc1ccco1)C(=O)[C@H](CC(=O)NCc1cccs1)C2	none (no result: TIM10 inh, Mdm2 MdmX PPI, tim23-1 inh, tim10-1 inh)
